IL1B secr inh: inhibitors of inflammasome signaling (IL-1 beta secretion); THP-1 LPS/ATP IL-1B secretion, AlphaLISA, 16 h; stronger effect = lower value; activity change, % at 57.5 µM; AID 743279; 360,000 tested, 4.7% active; in the data active means activity change below about -50%; inconclusive means mostly about -30% to -49%
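THP-1 cells pretreated 1 hr with compounds (up to 57.5 uM final), then stimulated with LPS (250 ng/mL final) plus ATP (1.25 mM final); secreted IL-1B measured by AlphaLISA after 16 hr, decreased signal indicating inhibition.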
HT1080NT lethal: kills 2HG-producing HT-1080-NT fibrosarcoma cells; 360,000 tested, 1.6% active; Potency, µM (series often up to 46.1 µM), for the others: at the highest dose activity, negative = less viability, hits mostly cytotoxic; HT-1080-NT fibrosarcoma viability, CellTiter-Glo ATP luminescence, 48 h;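 further: NT is the 2HG producing partner of a matched IDH1 knockdown line; potency means the concentration at half of the fitted maximal effect; 0% = DMSO-treated cells and -100% = media-only wells without cells; nearly all actives have a fitted effect of over 55% in size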
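Viability of the 2HG-overproducing fibrosarcoma line after 48 hours of compound exposure at 37 degrees C was determined by luminescence with CellTiter-Glo, and concentration-effect curves were then fitted and categorized.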
HT1080 IDH1KD tx: kills HT-1080 cells with IDH1 knockdown. HT-1080 IDH1 knockdown viability, ATP luminescence, 48 h. Potency, µM (highest dose often 46.1 µM), for the others: at the highest dose activity, negative = toxicity, hits mostly cytotoxic. 360,000 tested, 2% active;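 further: potency means the concentration at half of the fitted maximal effect; 0% = DMSO wells and -100% = cell-free medium wells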
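Assay cells: HT-1080 with IDH1 knockdown, 750 per well, RPMI/5% FBS. Exposure: 48 h at 37 °C following 2 h pre-incubation. Read: CellTiter-Glo luminescence; fitted concentration-response, curve class assigned.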
TDP1 cell noCPT: qHTS for Inhibitors of human tyrosyl-DNA phosphodiesterase 1 (TDP1): qHTS in cells in absence of CPT; DT40 Tdp1-/- hTDP1 cells, no CPT, ATP luminescence, 48 h; Potency, µM (series often up to 46.2 µM), for the others: at the highest dose activity change, negative = growth inhibition, actives largely listed as inhibitors; 420,000 tested, 15% active; AID 686978, 2013; further: potency means the concentration at half of the fitted maximal effect; nearly all actives have a fitted effect of over 55% in size
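Growth of hTDP1-complemented DT40 Tdp1-knockout cells is measured by ATP luminescence after at least 48 hr compound exposure at 37 °C, with DMSO substituting for the 20 nM CPT used in the parallel screen.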
DT40 TDP1 CPT: growth inhibition of DT40 Tdp1-/-;hTDP1 cells with camptothecin (screen for TDP1 inhibitors); Potency, µM (series often up to 46.2 µM), inactives show at the highest dose activity change, negative = growth inhibition, actives largely listed as inhibitors; 420,000 tested, 12% active; chicken DT40 Tdp1-/-;hTDP1 cells + 20 nM CPT, ATP luminescence, 48 h; further: potency means the concentration at half of the fitted maximal effect; nearly all actives have a fitted effect of over 55% in size
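Cell growth measured by CellTiter-Glo luminescence after a minimum 48 h, 37 C compound exposure with 20 nM CPT in Tdp1-knockout DT40 cells stably expressing hTDP1, seeded 400/well; qHTS titration format.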
* marks the source's active call; other numbers are inactive results. Shown are actives, neighbours in structure and some others; about 19% of the full set was active somewhere. Unless noted, the call rests on the fitted dose curve; in most records, active means well fitted curve in the direction sought with a large enough effect; inconclusive means small, poorly fitted or top-dose-only effect, or another doubt; inactive means no such curve, though single readings can be large; an effect the other way counts as inactive or inconclusive. Unless noted, on the % scale 0 is the no-effect control and ±100 the full control effect.

What do the screens show for `S=C(Nc1ccccc1Cl)NC1CCCCCC1`?
IL1B secr inh: -14; HT1080NT lethal: 2%; HT1080 IDH1KD tx: -8%; TDP1 cell noCPT: inconclusive; DT40 TDP1 CPT: inconclusive

How did Cc1ccc(CNC(=O)c2cccnc2)cc1 do in these assays?
IL1B secr inh: 22; HT1080NT lethal: -3%; HT1080 IDH1KD tx: 0%; TDP1 cell noCPT: 7%; DT40 TDP1 CPT: -16%

How did COc1ccc(-c2cc(NC=O)c3ncc(-c4cccc(C(=O)N(C)C)c4)n3c2)cn1 do in these assays?
IL1B secr inh: -8; HT1080NT lethal: -8%; HT1080 IDH1KD tx: -1%; TDP1 cell noCPT: 16µM*; DT40 TDP1 CPT: 23µM*

How did COc1ccc(-c2cc(C(F)F)n3ncc(C(=O)N4CCCCC4)c3n2)cc1 do in these assays?
IL1B secr inh: -28; HT1080NT lethal: 8%; HT1080 IDH1KD tx: 16%; TDP1 cell noCPT: inconclusive; DT40 TDP1 CPT: inconclusive

What do the screens show for `COc1ccc(N(C(=O)c2ccc(OC)c(OC)c2)S(=O)(=O)c2ccc(Cl)cc2)cc1`?
TDP1 cell noCPT: 21µM*; DT40 TDP1 CPT: 26µM*

How did Cc1nnc(NC(=O)CSc2nnc(CC(=O)Nc3ccccc3Cl)n2C)s1 do in these assays?
IL1B secr inh: 17; HT1080NT lethal: 5%; HT1080 IDH1KD tx: 6%; TDP1 cell noCPT: 6%; DT40 TDP1 CPT: 1%

How did Cc1ccccc1NC(=O)CC1C(=O)Nc2ccccc2N1CC(=O)N(C)C1CCS(=O)(=O)C1 (stereo not drawn) do in these assays?
IL1B secr inh: 46; HT1080NT lethal: 0%; HT1080 IDH1KD tx: 6%; TDP1 cell noCPT: 0%; DT40 TDP1 CPT: -25%

What do the screens show for `O=S(=O)(Nc1ccccc1)c1ccc(-c2cnc(C3CC3)o2)cc1`?
IL1B secr inh: 9; HT1080NT lethal: inconclusive; HT1080 IDH1KD tx: inconclusive; TDP1 cell noCPT: 2.3µM*; DT40 TDP1 CPT: 3.7µM*

Results for O=C(Cn1c(NCCO)nc2ccccc21)c1ccc(F)cc1 ?
IL1B secr inh: -4; HT1080NT lethal: 2%; HT1080 IDH1KD tx: -4%; TDP1 cell noCPT: -12%; DT40 TDP1 CPT: -13%

How did COc1ccc(C2c3cc4c(cc3OC(N3CCOCC3)C2C)OCO4)c(OC)c1 (stereo not drawn) do in these assays?
IL1B secr inh: 22; HT1080NT lethal: inconclusive; HT1080 IDH1KD tx: inconclusive; TDP1 cell noCPT: 4.1µM*; DT40 TDP1 CPT: 5.2µM*

How did O=C(OCc1cn([C@H]2CN(Cc3cccs3)[C@@H](c3ccccc3)C[C@@H]2O)nn1)c1ccccc1 do in these assays?
IL1B secr inh: 21; HT1080NT lethal: -1%; HT1080 IDH1KD tx: -11%; TDP1 cell noCPT: 21µM*; DT40 TDP1 CPT: 18µM*

What do the screens show for `COc1ccc(/C=C/C(=O)c2ccccc2O)cc1`?
IL1B secr inh: 0; HT1080NT lethal: 10%; HT1080 IDH1KD tx: 1%; TDP1 cell noCPT: inconclusive; DT40 TDP1 CPT: inconclusive

Results for CC(=O)NCc1ccc(S(=O)(=O)N2CCN(S(=O)(=O)c3ccc4ccccc4c3)CC2)cc1 ?
IL1B secr inh: -4; HT1080NT lethal: -18%; HT1080 IDH1KD tx: -26%; TDP1 cell noCPT: -6%; DT40 TDP1 CPT: 12%

How did O=[N+]([O-])c1cccc(/C=N/Nc2nc(NCc3ccccc3)nc(N3CCOCC3)n2)c1 do in these assays?
IL1B secr inh: 18; HT1080NT lethal: -5%; HT1080 IDH1KD tx: -25%; TDP1 cell noCPT: inconclusive; DT40 TDP1 CPT: 15µM*

What do the screens show for `CCOC(=O)c1ccc(-c2ccc(/C=N/NC(=O)CN(c3cccc(C)c3)S(C)(=O)=O)o2)cc1`?
IL1B secr inh: 13; HT1080NT lethal: 0%; HT1080 IDH1KD tx: 0%; TDP1 cell noCPT: 15µM*; DT40 TDP1 CPT: inconclusive

Results for COc1cc(OC)c(C2Nc3cccc4cccc(c34)N2)c(OC)c1 ?
IL1B secr inh: -16; HT1080NT lethal: -18%; HT1080 IDH1KD tx: -11%; TDP1 cell noCPT: 15µM*; DT40 TDP1 CPT: 21µM*

How did CN1C(=S)N2CCCN2C1c1ccccc1 (stereo not drawn) do in these assays?
IL1B secr inh: 5; HT1080NT lethal: 2%; HT1080 IDH1KD tx: 15%; TDP1 cell noCPT: -11%; DT40 TDP1 CPT: -16%

How did O=C(CN1C(=O)NC2(CCCCCC2)C1=O)Nc1ccccc1[N+](=O)[O-] do in these assays?
IL1B secr inh: 0; HT1080NT lethal: -2%; HT1080 IDH1KD tx: 4%; TDP1 cell noCPT: -17%; DT40 TDP1 CPT: -26%

How did Cc1cccc(C(=O)NCc2nnc(SCC(=O)NC3=NCCS3)n2C)c1 do in these assays?
IL1B secr inh: -10; HT1080NT lethal: -2%; HT1080 IDH1KD tx: 14%; TDP1 cell noCPT: 16µM*; DT40 TDP1 CPT: inconclusive

How did CC(=O)NC1(NC(C)=O)CCN(C)CC1 do in these assays?
IL1B secr inh: -14; HT1080NT lethal: 12%; HT1080 IDH1KD tx: 9%; TDP1 cell noCPT: 0%; DT40 TDP1 CPT: 16%

Results for O=C(c1ccc(F)cc1)N1CCN(c2ncccn2)CC1 ?
IL1B secr inh: 11; HT1080NT lethal: 23%; HT1080 IDH1KD tx: 10%; TDP1 cell noCPT: -6%; DT40 TDP1 CPT: 7%

What do the screens show for `Cc1ccccc1-n1c(O)c(/C=N/N2CCCCC2c2cccnc2)c(=O)[nH]c1=O` (stereo not drawn)?
IL1B secr inh: 8; HT1080NT lethal: -1%; HT1080 IDH1KD tx: 1%; TDP1 cell noCPT: 16%; DT40 TDP1 CPT: -4%

What do the screens show for `CC(C)CN1CC2(CCN(C(=O)c3cccc(F)c3)CC2)C1`?
TDP1 cell noCPT: 1%; DT40 TDP1 CPT: 4%

What do the screens show for `COc1cc2c(cc1OC)-c1cc3nc4ccccc4nc3n1C(C)(C)C2`?
TDP1 cell noCPT: 8.4µM*; DT40 TDP1 CPT: 12µM*

How did CCC(C)N1CCC2(CC1)N=c1c(c3c4c5c(C)c(O)c3c(O)c1=NC(=O)C(C)=CC=C[C@H](C)[C@H](O)[C@@H](C)[C@@H](O)[C@@H](C)[C@H](OC(C)=O)[C@H](C)[C@@H](OC)C=CO[C@@](C)(O5)C4=O)N2 (stereo partly drawn) do in these assays?
IL1B secr inh: inconclusive; HT1080NT lethal: -13%; HT1080 IDH1KD tx: -14%; TDP1 cell noCPT: 18µM*; DT40 TDP1 CPT: 13µM*

What do the screens show for `Cc1ccc(OCc2nc(-c3ccccn3)no2)c(Br)c1`?
IL1B secr inh: -7; HT1080NT lethal: -2%; HT1080 IDH1KD tx: -2%; TDP1 cell noCPT: -18%; DT40 TDP1 CPT: -28%

How did CC1CCc2c(sc3ncnc(SC(C)C(=O)NCC4CCCO4)c23)C1 (stereo not drawn) do in these assays?
IL1B secr inh: 2; HT1080NT lethal: inconclusive; HT1080 IDH1KD tx: inconclusive; TDP1 cell noCPT: 21µM*; DT40 TDP1 CPT: 26µM*

Results for CN(CCC#N)c1ccc(/C=C(\C#N)c2ccccn2)cc1 ?
IL1B secr inh: -64*; HT1080NT lethal: -2%; HT1080 IDH1KD tx: -6%; TDP1 cell noCPT: inconclusive; DT40 TDP1 CPT: inconclusive

How did CN(C)C(=O)c1ccc(-c2cncnc2Nc2ccc(F)cc2)cc1 do in these assays?
TDP1 cell noCPT: 8%; DT40 TDP1 CPT: -4%

Results for C/C(=N\N1C(=O)c2ccccc2NC1c1ccccc1)c1ccccc1O (stereo not drawn) ?
IL1B secr inh: 7; HT1080NT lethal: -10%; HT1080 IDH1KD tx: -13%; TDP1 cell noCPT: 7.3µM*; DT40 TDP1 CPT: 4.6µM*
